Only some compounds are listed: those with a hit (about 11% of all), similar ones and a draw of the others.
JMJD2A Tudor = blocks the human JMJD2A Tudor domain | O75164 | AlphaScreen JMJD2A-Tudor / H3K4me3 peptide binding | Potency, µM (doses to about 114 µM), inactives show at the highest dose activity change, negative = inhibition, hits mostly inhibitors | 4.4% of 390,000 active | AID 504339; also: % is scaled to controls: 0 for no effect and ±100 for the full control effect; nearly all actives have a fitted effect of over 50% in size
PLK1 PBD inh = inhibitors of human PLK1 polo-box domain binding. Plk1 PBD binding of FITC phosphopeptide, fluorescence polarization. 2.8% of 360,000 active. AID 720504. Potency, µM, inactives show max response, negative = inhibition, most hits filed as inhibitors; also: series mostly up to about 57 µM; % is scaled to controls: 0 for no effect and ±100 for the full control effect; nearly all actives have a fitted effect of over 65% in size
HP1b chromo inh = HP1-beta chromodomain-methylated histone interaction inhibition. P83916. AlphaScreen HP1-beta / biotin-H3K9me3 peptide binding. Potency, µM (doses to about 114 µM), for inactives: top-dose activity change, negative = inhibition, hits mostly inhibitors. 0.56% of 390,000 active; also: nearly all actives have a fitted effect of over 70% in size
Target sequence (P83916 whole entry, looked up): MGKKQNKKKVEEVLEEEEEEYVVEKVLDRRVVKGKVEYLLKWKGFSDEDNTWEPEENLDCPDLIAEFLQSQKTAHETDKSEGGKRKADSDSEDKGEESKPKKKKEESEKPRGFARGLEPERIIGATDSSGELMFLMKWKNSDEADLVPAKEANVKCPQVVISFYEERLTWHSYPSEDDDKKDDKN
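HP1-beta protein (50 nM final) preincubated 30 min at room temperature with biotinylated H3(1-18)K9me3 peptide (50 nM) in PBS pH 7.4, 0.01% Tween-20, then compound added for 30 min. AlphaScreen streptavidin donor/nickel chelate acceptor beads (10 ug/mL final), 30 min dark, luminescence read.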
BAZ2B block = BAZ2B (human) inhibition; AlphaScreen BAZ2B-H3K14Ac peptide displacement; 4.4% of 360,000 active; Q9UIF8; Potency, µM (highest dose often 114 µM), without a hit: at the top dose activity change, negative = inhibition, actives largely listed as inhibitors; AID 504333; also: % is scaled to controls: 0 for no effect and ±100 for the full control effect; nearly all actives have a fitted effect of over 60% in size
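Inhibition is scored as reduced AlphaScreen emission. The BAZ2B/b-H3(5-23)K14Ac complex (50 nM each) in PBS pH 7.4, 0.01% Tween-20 meets compound (up to 110 uM) for 30 min at RT before bead addition.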
G9a inh = G9a (human) methyltransferase inhibition; G9a H3K9 monomethylation, AlphaScreen, 2 h; Potency, µM (series often up to 102 µM), for inactives: top-dose activity, negative = inhibition, actives largely listed as inhibitors; 8.8% of 350,000 active; AID 504332; also: % is scaled to controls: 0 for no effect and ±100 for the full control effect; nearly all actives have a fitted effect of over 75% in size
Target sequence (Q96KQ7 913-1193 limits assumed): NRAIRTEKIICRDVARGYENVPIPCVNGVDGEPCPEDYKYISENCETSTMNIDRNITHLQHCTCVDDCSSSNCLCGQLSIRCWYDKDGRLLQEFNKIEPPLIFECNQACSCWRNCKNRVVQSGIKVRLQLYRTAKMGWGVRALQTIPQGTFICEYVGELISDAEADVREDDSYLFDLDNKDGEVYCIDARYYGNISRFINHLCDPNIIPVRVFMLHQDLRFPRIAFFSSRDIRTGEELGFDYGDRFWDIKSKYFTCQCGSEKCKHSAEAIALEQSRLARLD
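Using a bead-based AlphaScreen, monomethylated H3K9 product from 2 h room-temperature reactions (G9a 20 nM, peptide 500 nM, SAM 20 uM) was detected with 0.5 ug/mL rabbit anti-H3K9me1 antibody.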
VDR inh = vitamin D3 receptor (human) inhibition | P11473 | 0.93% of 400,000 active | VDR-SRC2-3 peptide fluorescence polarization, 2 h | Potency, µM, inactives show max response, negative = inhibition, usual class: inhibitors; also: % is scaled to controls: 0 for no effect and ±100 for the full control effect
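FP read-out; VDR + SRC2-3 coactivator peptide; 23 nl compound by pintool; 2 h RT incubation; reagents held at 4 deg C, protected from light.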
* = called active by the depositor; [ ] = dose if it differs, or a comment. Calls follow the shape of the dose curve; as a rule, active = well fitted curve in the direction sought with a large enough effect; inconclusive = small, poorly fitted or top-dose-only effect, or another doubt; inactive = no such curve, though single readings can be large; an effect the other way counts as inactive or inconclusive. Potency is read from the fitted curve at half-maximal effect.

`CNC(=S)N1N=C(c2ccc(Br)cc2)CC1c1ccc(OC)cc1` (stereo unspecified) gave JMJD2A Tudor 2.5µM*, PLK1 PBD inh -5%, HP1b chromo inh inconclusive, BAZ2B block -34%, G9a inh 2.5µM* and VDR inh 9%.
COc1ccc(NC(=O)c2sc(=O)n(Cc3ccc(F)c(Cl)c3)c2C)cc1OC was read as PLK1 PBD inh 3%.
For CC1CCc2nc3ccc(S(=O)(=O)N4CCC(C(=O)N5CCCCCC5)CC4)cc3c(C(=O)O)c2C1 (stereo unspecified) the results were JMJD2A Tudor -16%, PLK1 PBD inh 6%, HP1b chromo inh -8%, BAZ2B block -21%, G9a inh 45µM* and VDR inh 2%.
For CCC(C)NCCCOc1c(C)cc(C)cc1Br (stereo unspecified) the results were JMJD2A Tudor inconclusive, PLK1 PBD inh -11%, HP1b chromo inh -36%, BAZ2B block 79µM*, G9a inh 8.9µM* and VDR inh -25%.
For Cc1ccc(C)c(N2CCN(C(=O)Cn3ncc4c([nH]c5ccc(C)cc54)c3=O)CC2)c1 the results were JMJD2A Tudor 25%, PLK1 PBD inh 3%, HP1b chromo inh 35%, BAZ2B block -11%, G9a inh 71µM* and VDR inh -7%.
COCCNc1cnn(-c2ccccc2)c(=O)c1Cl was read as JMJD2A Tudor -20%, PLK1 PBD inh 6%, HP1b chromo inh 42%, BAZ2B block 18% and VDR inh -5%.
Screening O=C(OCn1nnc2ccccc2c1=O)c1ccc(F)c(S(=O)(=O)N2CCOCC2)c1 returned PLK1 PBD inh -14%.
For CCOc1cc(CN2CCN(c3ncccn3)CC2)ccc1OC the results were JMJD2A Tudor 2.8µM*, PLK1 PBD inh 4%, HP1b chromo inh inconclusive, BAZ2B block 79µM* and VDR inh -2%.
Screening Cc1ccc(S(=O)(=O)/C(C#N)=C/c2c(N3CCN(C)CC3)nc3c(C)cccn3c2=O)cc1 returned JMJD2A Tudor inconclusive, PLK1 PBD inh -6%, HP1b chromo inh -12%, BAZ2B block inconclusive, G9a inh 45µM* and VDR inh -3%.
`Cc1ccc2c(=O)cc(C(=O)Nc3cccc(Cl)c3C)oc2c1C` gave JMJD2A Tudor -10%, HP1b chromo inh 52%, BAZ2B block -1%, G9a inh 4%[59 µM] and VDR inh 3%.
Screening CC(NC(=O)C(=O)NN=C1CCCC1)c1ccccc1 (stereo unspecified) returned JMJD2A Tudor inconclusive, PLK1 PBD inh -10%, HP1b chromo inh 34%, BAZ2B block -23%, G9a inh -45% and VDR inh -4%.
Screening CCOc1ccc(CCNC(=O)c2sc3nc4n(c(=O)c3c2C)CCC4)cc1 returned JMJD2A Tudor -11%, PLK1 PBD inh -7%, HP1b chromo inh 63%, BAZ2B block -36%, G9a inh 19% and VDR inh 5%.
`COc1ccc(S(=O)(=O)NCCc2csc(-c3ccc(F)cc3)n2)cc1F` gave JMJD2A Tudor 0%, HP1b chromo inh 25%[57 µM], BAZ2B block 4%, G9a inh 0%[59 µM] and VDR inh 10%.
For O=C(Nc1nnc(-c2ccccn2)o1)c1cccc(Cl)c1 the results were JMJD2A Tudor -28%, PLK1 PBD inh -7%, HP1b chromo inh 27%, G9a inh -6% and VDR inh -18%.
For O=C(C=Cc1ccccc1)c1cccs1 the results were JMJD2A Tudor 4%, PLK1 PBD inh -16%, HP1b chromo inh 63% and VDR inh 56µM*.
Screening CN(C)CCCNC(=O)N1c2ccccc2Sc2ccccc21 returned JMJD2A Tudor -13%, PLK1 PBD inh -18%, HP1b chromo inh 21%, BAZ2B block 0%, G9a inh -10% and VDR inh -3%.
CC1(C)C2CCC1(C)C(OC(=O)CC(=O)O)C2 (stereo unspecified) was read as JMJD2A Tudor 17%, PLK1 PBD inh -5%, HP1b chromo inh 32%, BAZ2B block 8%, G9a inh 6% and VDR inh 4%.
For O=C(CCN1C(=O)/C(=C/c2ccccc2F)SC1=S)NCCCn1ccnc1 the results were JMJD2A Tudor inconclusive, PLK1 PBD inh -19%, HP1b chromo inh -7%, BAZ2B block 40µM* and VDR inh -8%.
COc1ccc(NC(=O)Cn2c(SCc3ccc(F)cc3)nc3cccnc32)cc1OC was read as JMJD2A Tudor 5%, HP1b chromo inh 34%, BAZ2B block -3%, G9a inh -32%[59 µM] and VDR inh 27%.
Screening CCn1c(C)cc(/C=C2/NC(=O)N(CC(=O)Nc3cccc(C)c3)C2=O)c1C returned JMJD2A Tudor -29%, PLK1 PBD inh -8%, HP1b chromo inh -13%, BAZ2B block -39%, G9a inh 45µM* and VDR inh -5%.
`Cc1ccc(NC(=O)CSc2nc3ccc(NC(=O)c4ccco4)cc3s2)cc1` gave JMJD2A Tudor -35%, HP1b chromo inh 13%, BAZ2B block 79µM*, G9a inh inconclusive and VDR inh 5%.
Screening O=C(COC(=O)c1ccccn1)Nc1cccc(Cl)c1Cl returned JMJD2A Tudor 3%[57.1 µM], PLK1 PBD inh -8%, HP1b chromo inh 38%, BAZ2B block inconclusive, G9a inh 50µM* and VDR inh -1%.
For O=C(O)c1c2c(nc3ccc(S(=O)(=O)N4CCC(C(=O)NC5CCCCCC5)CC4)cc13)CCCC2 the results were JMJD2A Tudor inconclusive, PLK1 PBD inh inconclusive, HP1b chromo inh 4%, BAZ2B block 50µM*, G9a inh 40µM* and VDR inh -9%.
CC(=O)Nc1ccc(S(=O)(=O)N(Cc2cccnc2)Cc2cc3ccccc3[nH]c2=O)cc1 was read as JMJD2A Tudor 11%, PLK1 PBD inh -10%, HP1b chromo inh 29%, BAZ2B block -17%, G9a inh 19% and VDR inh -14%.
CCCC1(C(=O)OCC)NC(c2ccc(N(C)C)cc2)C2C(=O)N(c3ccc(OCC)cc3)C(=O)C21 (stereo unspecified) was read as JMJD2A Tudor inconclusive, PLK1 PBD inh -20%, HP1b chromo inh -26%, BAZ2B block inconclusive, G9a inh 50µM* and VDR inh 1%.
For COc1ccc(/C(C)=N/NS(=O)(=O)c2ccccc2)c(OC)c1 the results were JMJD2A Tudor -7%, PLK1 PBD inh 3%, HP1b chromo inh 70%, BAZ2B block -11%, G9a inh inconclusive and VDR inh 0%.
For CC(C)n1c(=O)c2ccccc2n1CC(=O)N1CCOCC1 the results were PLK1 PBD inh 7%.

Compound activity (PubChem)
